# Assay outcomes deposited in PubChem by Broad Institute.
# Shown are actives, neighbours in structure and some others; about 2.7% of the full set was active somewhere.
# INS-1E GSIS act: primary screen for activators of insulin secretion dependent on glucose, INS-1E cells, GLuc reporter luminescence; INS-1E GLuc reporter insulin secretion, 2-3 h; activation, % at 16.6 µM; 370,000 tested, 0.61% active;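 active = lowest replicate activation of at least 40%, so every replicate reaches that level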;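 note: 0% = median of neutral control wells and 100% = median of IBMX positive control wells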
# F508del corr: CFTR F508del correction in bronchial cells; CFBE cells, YFP halide quenching; stimulated with forskolin plus potentiator P3; % fluorescence drop versus neutral controls; 350,000 tested, 0.36% active; activity (quench increase), % at 7.58 µM; AID 720511;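 active = mean added fluorescence quench of at least 8% versus neutral control, with both replicates also reaching 8%; inconclusive = only one of the mean or replicate conditions met; inactive = mean below 8% and not both replicates reaching 8%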;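 note: cells transiently co-express mutant CFTR-F508del with the halide-sensitive YFP; corrector assay measuring rescue of mutant channel to the surface after 24 h compound exposure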
# MITF act: increases MITF-driven TRPM1 promoter luciferase signal; SK-MEL-5 TRPM1-promoter luciferase, 24 h; % of positive control, neutral wells = 0; activation, % at 12.5 µM; 300,000 tested, 0.75% active; AID 588334;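 active = mean activation of at least 80% with every replicate also reaching 80%; inconclusive = mean reaches 80% but some replicate falls short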;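 note: 0% = neutral control wells and 100% = parthenolide positive control wells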
# Wnt act: Wnt/beta-catenin pathway activation | Wnt/beta-catenin reporter cell assay, activator, plate reader | activation, % at 9.35 µM | 300,000 tested, 1.2% active; in the data active = activation above about 30%, passing the limit was not always enough; inconclusive = no clear call, values can overlap the other calls;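 note: 0% = neutral control wells and 100% = positive control wells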
# HIV Env fusion: inhibitors of HIV Env-mediated cell fusion; HeLa-JRFL Env/CEM21 cell fusion, luciferase; inhibition, % at 12.3 µM; 360,000 tested, 1.1% active; AID 651610;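 active = mean replicate inhibition score of at least 50 and every replicate individually at or above 50; inconclusive = only one of the two criteria met; inactive = mean below 50 and not all replicates reaching 50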;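 note: 0% = plate neutral controls and 100% = maraviroc near 300 nM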
# * = called active by the depositor; u = inconclusive; x = no result shown; [ ] = dose if it differs, or a comment.
SMILES,INS-1E GSIS act,F508del corr,MITF act,Wnt act,HIV Env fusion
N/C(=N\N=C\c1ccc(O)c(O)c1)c1nonc1N,-26.4,-0.7,60.8,-1.4,-9.5
O=S(=O)(N[C@@H]1CC[C@@H](CCn2cc(-c3cccnc3)nn2)O[C@H]1CO)c1ccccc1,12.7,-0.6,x,x,-2.7[16.7 µM]
COc1ccc(C(=O)O/N=C(\N)c2ccc(OC)c(OC)c2)cc1,44.8*,0.3,101.7*,26.3,-56.1
COC1=CC(=O)C(OC)=C(OC)C1=O,43.6*,-4.6,5.4,1.9,-12.5
O=C(COc1ccccc1Br)NC1CC1,23.2,0.9,8.7,-0.7,-13.2
O=C(Nc1ccnn1C1CCN(C2CCC2)CC1)c1ccccc1Cl,64.5*,-0.2,-1.3,-2.2,-17.2
NC(=O)c1ncn([C@@H]2O[C@H](C(=O)N[C@H](Cc3ccccc3)C(=O)O)[C@@H](O)[C@H]2O)n1,43.8*,1.8,x,1.0,-4.0
Cc1ccc(NC(=O)CSCC(=O)Nc2nnc(C)s2)cc1,47.3*,4.9,-1.0,-1.8,18.8
O=C(NCCCN1CCCC1=O)c1cc(S(=O)(=O)N2CCOCC2)c(Cl)cc1Cl,7.3,17.1*,-1.5,-2.0,18.9
Cc1cccc(COC[C@H](Cc2ccccc2)N2CCN(C(=O)c3ccc(Cl)c(Cl)c3)CCC2=O)c1,-17.7,-1.9,x,-2.4,82.8*
N/C(=N\OC(=O)C1CCCCC1)c1cccc(Br)c1,x,x,108.2*,x,x
N#C/C(=N\Nc1ccc(F)cc1)C(=O)C1CC1,-50.0,-2.2,x,10.0,4.0
Cc1ccc(OCC(=O)Nc2sc3c(c2C#N)CCC3)cc1,-1.3,1.3,111.0*,12.4,x
COc1ccccc1NC(=O)c1ccc2[nH]c(C)c(C)c2c1,22.4,-4.1,27.9,39.6*,-93.1
CCc1ccc(C(=O)Nc2cc3c(cc2Cl)OCCCO3)cc1,x,x,108.9*,x,x
CO[C@@H]1CN(C)C(=O)c2cc(NC(=O)C3CC3)ccc2OC[C@@H](C)N(C(=O)c2ccccc2F)C[C@H]1C,-10.5,-0.7,x,x,-17.4[16.7 µM]
N#Cc1ccc(-c2ccc3c(c2)[C@@H]2[C@@H](CCN2C(=O)c2ccc4c(c2)OCO4)[C@H](CO)N3)cc1,45.3,3.0,x,x,x
CCOC(=O)C1=C(c2ccccc2)NC(SCC(=O)Nc2ccc(C)cc2)=C(C#N)C1c1ccco1 (stereo unspecified),x,3.5,-11.5,-4.0,x
O=C(O)c1cc(/C=C/c2ccc(N3CCOCC3)cc2)nc2ccccc12,-0.1,-1.8,5.9,2.6,-27.5
COc1cc(NC(=O)c2ccccc2Cl)ccc1NC(=O)c1ccco1,x,x,92.5*,17.0,-215.8
CC(C)NC(=O)N1[C@H](CO)[C@@H](c2ccccc2)[C@H]1CN(C)C(=O)c1ccncc1,-3.1,0.6,x,x,x
CCCNC(=O)C[C@@H]1C[C@@H]2c3cc(NC(=O)Cc4ccncc4)ccc3O[C@@H]2[C@H](CO)O1,-5.1,0.2,x,x,91.1*[16.7 µM]
Cc1cnc(C(=O)OCC(=O)Nc2ccc(OCc3ccccc3)cc2)cn1,21.8,-3.3,95.7*,32.5*,-14.4
Cc1cccc2sc(NNC(=O)c3cc(-c4cccs4)nc4ccccc34)nc12,x,-1.3,-35.2,2.7,85.2*
COc1ccc(C2N(c3ccccc3)C(=O)C2(F)F)cc1OC (stereo unspecified),44.3*,-1.7,2.8,-0.1,-10.8
SMILES,INS-1E GSIS act,F508del corr,MITF act,Wnt act,HIV Env fusion
Cc1nn(C)c(Cl)c1/C=C/C(=O)O,9.0,1.5,-5.0,-1.5,0.9
Cc1cccc(OCc2nc(-c3nonc3N)no2)c1C,x,x,u,62.2*,-165.4
C[C@H](CO)N1C[C@H](C)[C@@H](CN(C)C(=O)c2cnccn2)Oc2cc(C3=CCCC3)ccc2S1(=O)=O,1.8,-3.2,x,x,-6.4[16.7 µM]
C[C@H](CO)N1C[C@H](C)[C@H](CN(C)C(=O)c2ccccc2)OCc2ccccc2-c2c(n(C)c3ccccc23)C1=O,-21.8,1.9,x,-4.5,57.5*
CCCC#Cc1ccc2c(c1)O[C@@H](CN(C)S(=O)(=O)c1cccc(F)c1)[C@@H](C)CN([C@@H](C)CO)S2(=O)=O,-12.3,0.9,x,x,60.1*[16.7 µM]
CC(=O)Oc1ccc2occ(C(=O)c3cccs3)c2c1,2.4,x,56.4,80.2*,-202.9
O=C(Nc1ccccc1)Nc1ccc2c(c1)[C@@H]1C[C@H](CC(=O)N3CCCCC3)O[C@H](CO)[C@@H]1O2,4.2,-3.5,x,x,-9.7[16.7 µM]
C[C@@H](NC(=O)C[C@@H]1C[C@H]2c3cc(NC(=O)CN(C)C)ccc3O[C@H]2[C@@H](CO)O1)c1ccccc1,13.3,1.2,x,x,3.2[16.7 µM]
C[C@H]1CN([C@@H](C)CO)C(=O)c2ccccc2-c2ccccc2CO[C@@H]1CN(C)Cc1ccc(C(=O)O)cc1,19.8,-2.0,x,x,x
CC(C)NC(=O)N1C[C@H]2[C@@H](c3ccccc31)[C@H](CO)N2C(=O)c1ccccc1,1.5,0.6,x,x,x
O=C(Nc1ccc(Cl)c(NC(=O)c2cccs2)c1)c1ccco1,-4.5,-1.2,x,1.7,-61.9
CO[C@H]1CN(C)C(=O)c2ccc(NC(=O)c3ccc(F)cc3)cc2OC[C@@H](C)N(C(=O)CN(C)C)C[C@H]1C,10.7,1.3,x,x,x
O=C1c2ccccc2C(=O)N1Cc1ccco1,x,x,-1.3,x,x
CCCNC(=O)C[C@@H]1CC[C@@H]2[C@H](COc3ccc(NC(=O)c4cscn4)cc3C(=O)N2C)O1,6.4,2.1,x,x,x
Fc1ccccc1-c1cc2ccccc2cn1,x,2.7,54.6,35.6*,x
CO[C@@H]1CN(C)C(=O)c2cc(NC(=O)c3ccccc3)ccc2OC[C@H](C)N(C(=O)C2CC2)C[C@H]1C,-8.3,-4.3,x,x,-2.5[16.7 µM]
CSc1nc(Cl)cc(Nc2ccc(O)cc2)n1,17.4,-1.7,19.7,37.8*,-36.7
CSc1nnc2ccc(-c3cccs3)nn12,29.0,-0.8,3.6,3.4,-39.4
COc1ccc(/C=N/NC(=S)NCCc2ccccc2)cc1,6.0,-2.5,-19.4,2.0,9.9
